Common to all, as to assay: DAPPL (digital affinity profiling via proximity ligation, sequencing); 10 mM Tris-HCl pH 7.5, 50 mM NaCl, 1 mM DTT, 4% glycerol, room temperature, 30 min; GST-TFs on glutathione beads, 16-mer random dsDNA library, 0.1% formaldehyde crosslink after washing; high values mean tight binding
The target in one assay is T1, FEV (Homo sapiens, UniProt Q99581 1-238).
T1 sequence: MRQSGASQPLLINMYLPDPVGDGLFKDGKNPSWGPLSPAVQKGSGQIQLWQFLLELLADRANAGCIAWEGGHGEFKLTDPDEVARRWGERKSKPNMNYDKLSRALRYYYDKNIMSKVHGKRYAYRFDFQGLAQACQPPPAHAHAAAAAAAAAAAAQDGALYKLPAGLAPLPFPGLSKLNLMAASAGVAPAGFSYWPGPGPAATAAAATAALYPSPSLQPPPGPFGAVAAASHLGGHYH
The note with it: protein: recombinant; tags: N-terminal GST; dsDNA, one strand shown. The method in brief:
(§1)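 A tag-only sample was pooled with DNA-barcoded human transcription factors that had been expressed in yeast as GST fusions and captured on glutathione beads. The pools were incubated for 30 min at room temperature with 200 nmole of a random double-stranded 16-mer DNA library in Tris/NaCl/DTT/glycerol buffer, then washed, crosslinked with 0.1% formaldehyde, proximity-ligated (BsaI/T4 ligase, 1 h, 37 °C), PCR-amplified and sequenced on an Illumina NextSeq500. Binding signal is each hexamer's read frequency for a factor divided by its frequency for the tag-only sample.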

For another assay, the target named is ETV5 (Homo sapiens, UniProt P41161 1-510). The note with it: protein: recombinant; tags: N-terminal GST; dsDNA, one strand shown. In short, it runs like this:
as §1

The next assay deals with HSF1 (Homo sapiens, UniProt Q00613 1-529). The note with it: protein: recombinant; tags: N-terminal GST; chain copies: 3; dsDNA, one strand shown. In short, it runs like this: as §1
HSF1, sequence (Q00613 whole entry): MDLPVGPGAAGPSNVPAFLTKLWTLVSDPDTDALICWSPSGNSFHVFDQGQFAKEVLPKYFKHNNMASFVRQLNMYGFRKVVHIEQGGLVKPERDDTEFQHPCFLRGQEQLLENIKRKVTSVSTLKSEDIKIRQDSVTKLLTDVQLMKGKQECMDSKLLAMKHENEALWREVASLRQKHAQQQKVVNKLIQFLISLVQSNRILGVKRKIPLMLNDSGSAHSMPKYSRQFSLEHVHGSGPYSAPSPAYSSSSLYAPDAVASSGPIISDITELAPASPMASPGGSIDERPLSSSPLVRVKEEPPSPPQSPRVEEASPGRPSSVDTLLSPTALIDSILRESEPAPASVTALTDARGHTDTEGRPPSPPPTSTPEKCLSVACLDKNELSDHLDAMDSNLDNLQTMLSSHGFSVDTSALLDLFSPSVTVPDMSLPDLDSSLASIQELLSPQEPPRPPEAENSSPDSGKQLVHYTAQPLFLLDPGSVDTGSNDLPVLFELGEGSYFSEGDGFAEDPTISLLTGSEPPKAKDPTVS
The target of another assay is T2, SPIC (Homo sapiens, UniProt Q8N5J4 1-248).
T2 sequence: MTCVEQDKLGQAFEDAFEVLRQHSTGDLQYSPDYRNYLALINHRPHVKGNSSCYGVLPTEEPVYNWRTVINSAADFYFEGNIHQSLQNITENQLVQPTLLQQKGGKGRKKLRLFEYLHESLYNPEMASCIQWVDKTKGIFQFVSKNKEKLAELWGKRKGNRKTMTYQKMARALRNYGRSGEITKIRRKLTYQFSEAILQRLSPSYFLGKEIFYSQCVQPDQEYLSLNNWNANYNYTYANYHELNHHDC
The note with it: protein: recombinant; tags: N-terminal GST; dsDNA, one strand shown. The method in brief: as §1

In the next assay the target is ELF4 (Homo sapiens, UniProt Q99607 1-663). The note with it: protein: recombinant; tags: N-terminal GST; dsDNA, one strand shown. In short, it runs like this: as §1
ELF4, sequence (Q99607 whole entry): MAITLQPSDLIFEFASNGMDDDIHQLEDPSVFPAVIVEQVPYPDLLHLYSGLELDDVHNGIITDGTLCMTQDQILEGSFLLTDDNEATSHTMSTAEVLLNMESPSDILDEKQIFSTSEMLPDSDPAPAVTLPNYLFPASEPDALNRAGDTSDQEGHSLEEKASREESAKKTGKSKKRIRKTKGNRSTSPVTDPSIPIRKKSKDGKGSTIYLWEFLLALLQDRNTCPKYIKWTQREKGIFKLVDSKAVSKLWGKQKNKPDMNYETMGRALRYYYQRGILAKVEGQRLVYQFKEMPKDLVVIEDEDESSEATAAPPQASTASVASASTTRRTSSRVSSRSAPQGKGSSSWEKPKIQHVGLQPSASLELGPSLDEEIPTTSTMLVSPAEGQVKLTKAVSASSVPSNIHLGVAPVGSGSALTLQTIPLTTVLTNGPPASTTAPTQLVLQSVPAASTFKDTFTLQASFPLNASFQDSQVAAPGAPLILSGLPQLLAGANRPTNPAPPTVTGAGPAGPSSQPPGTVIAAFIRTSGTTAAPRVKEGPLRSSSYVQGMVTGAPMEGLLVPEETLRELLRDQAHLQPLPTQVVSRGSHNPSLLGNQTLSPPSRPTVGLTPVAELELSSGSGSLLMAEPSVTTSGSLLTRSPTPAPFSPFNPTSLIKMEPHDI
A further assay deals with T3, ELK4 (Homo sapiens, UniProt P28324-2 1-405).
T3 sequence: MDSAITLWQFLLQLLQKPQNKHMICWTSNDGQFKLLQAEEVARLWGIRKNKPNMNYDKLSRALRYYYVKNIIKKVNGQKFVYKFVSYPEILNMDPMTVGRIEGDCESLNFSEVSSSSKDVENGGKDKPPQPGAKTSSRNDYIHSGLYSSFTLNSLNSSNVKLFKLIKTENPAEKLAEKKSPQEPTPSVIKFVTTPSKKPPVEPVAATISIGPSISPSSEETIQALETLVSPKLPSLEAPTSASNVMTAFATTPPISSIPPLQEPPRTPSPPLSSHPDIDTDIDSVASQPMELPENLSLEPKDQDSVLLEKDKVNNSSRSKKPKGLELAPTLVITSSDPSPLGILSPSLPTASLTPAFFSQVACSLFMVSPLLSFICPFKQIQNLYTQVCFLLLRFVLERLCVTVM
The note with it: protein: recombinant; tags: N-terminal GST; dsDNA, one strand shown. The method in brief:
as §1

A further assay addresses T4, ETV2 (Homo sapiens, UniProt O00321 1-342).
T4 sequence: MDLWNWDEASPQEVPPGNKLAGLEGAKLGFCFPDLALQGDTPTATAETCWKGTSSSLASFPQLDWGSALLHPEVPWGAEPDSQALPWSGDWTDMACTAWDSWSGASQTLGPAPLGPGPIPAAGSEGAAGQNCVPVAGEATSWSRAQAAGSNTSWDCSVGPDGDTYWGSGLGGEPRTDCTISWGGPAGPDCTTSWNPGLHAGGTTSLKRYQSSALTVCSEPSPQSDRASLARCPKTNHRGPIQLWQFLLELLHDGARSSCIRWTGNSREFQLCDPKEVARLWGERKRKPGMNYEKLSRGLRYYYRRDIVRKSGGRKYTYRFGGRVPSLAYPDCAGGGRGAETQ
The note with it: protein: recombinant; tags: N-terminal GST; dsDNA, one strand shown. The method in brief:
as §1

A further assay concerns the target T5, ELF3 (Homo sapiens, UniProt P78545 1-371).
T5 sequence: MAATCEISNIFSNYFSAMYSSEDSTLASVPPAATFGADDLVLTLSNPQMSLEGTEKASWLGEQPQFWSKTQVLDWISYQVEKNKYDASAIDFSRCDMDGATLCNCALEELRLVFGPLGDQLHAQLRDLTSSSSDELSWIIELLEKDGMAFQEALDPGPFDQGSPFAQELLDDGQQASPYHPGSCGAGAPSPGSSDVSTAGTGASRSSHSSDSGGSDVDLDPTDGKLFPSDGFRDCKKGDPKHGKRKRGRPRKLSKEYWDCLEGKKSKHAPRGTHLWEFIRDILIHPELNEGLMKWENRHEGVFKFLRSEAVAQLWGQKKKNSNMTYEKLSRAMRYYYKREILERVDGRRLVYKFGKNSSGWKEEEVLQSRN
The note with it: protein: recombinant; tags: N-terminal GST; dsDNA, one strand shown. In short, it runs like this: as §1

The target in another assay is CRX (Homo sapiens, UniProt O43186 1-299). The note with it: protein: recombinant; tags: N-terminal GST; dsDNA, one strand shown. In short, it runs like this:
as §1

The next assay concerns the target ETV1 (Homo sapiens, UniProt P50549 1-477). The note with it: protein: recombinant; tags: N-terminal GST; dsDNA, one strand shown. In short, it runs like this:
as §1

A further assay concerns the target T6, ERF (Homo sapiens, UniProt P50548 1-548).
T6 sequence: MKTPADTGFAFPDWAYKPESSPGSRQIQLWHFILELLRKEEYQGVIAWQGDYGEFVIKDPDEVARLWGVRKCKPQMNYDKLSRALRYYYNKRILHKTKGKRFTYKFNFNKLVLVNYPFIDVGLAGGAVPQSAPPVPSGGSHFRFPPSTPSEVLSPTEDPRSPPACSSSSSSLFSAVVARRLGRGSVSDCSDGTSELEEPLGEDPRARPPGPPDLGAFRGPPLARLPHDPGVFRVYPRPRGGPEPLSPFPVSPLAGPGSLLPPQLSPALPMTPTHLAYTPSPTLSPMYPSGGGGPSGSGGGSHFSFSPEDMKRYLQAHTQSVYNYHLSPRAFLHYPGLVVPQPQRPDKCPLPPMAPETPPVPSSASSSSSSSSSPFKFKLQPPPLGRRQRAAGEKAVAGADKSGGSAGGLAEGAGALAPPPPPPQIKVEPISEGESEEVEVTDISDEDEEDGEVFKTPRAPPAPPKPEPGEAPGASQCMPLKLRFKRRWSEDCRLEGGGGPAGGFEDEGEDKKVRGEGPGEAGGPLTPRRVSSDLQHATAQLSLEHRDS
The note with it: protein: recombinant; tags: N-terminal GST; dsDNA, one strand shown. The method in brief: as §1

In another assay the target is T7, ETV3L (Homo sapiens, UniProt Q6ZN32 1-361).
T7 sequence: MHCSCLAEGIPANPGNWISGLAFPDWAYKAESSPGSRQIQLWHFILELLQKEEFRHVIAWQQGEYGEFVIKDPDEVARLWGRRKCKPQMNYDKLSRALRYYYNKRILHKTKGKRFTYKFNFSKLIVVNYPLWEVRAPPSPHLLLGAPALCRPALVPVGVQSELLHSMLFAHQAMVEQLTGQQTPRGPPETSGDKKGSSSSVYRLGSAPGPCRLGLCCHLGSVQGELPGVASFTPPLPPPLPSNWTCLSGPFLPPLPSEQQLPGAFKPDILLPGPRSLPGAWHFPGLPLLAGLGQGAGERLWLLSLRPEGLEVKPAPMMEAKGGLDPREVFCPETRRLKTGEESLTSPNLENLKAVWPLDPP
The note with it: protein: recombinant; tags: N-terminal GST; dsDNA, one strand shown. In short, it runs like this: as §1

The target of the next assay is T8, ETS2 (Homo sapiens, UniProt P15036 1-469).
T8 sequence: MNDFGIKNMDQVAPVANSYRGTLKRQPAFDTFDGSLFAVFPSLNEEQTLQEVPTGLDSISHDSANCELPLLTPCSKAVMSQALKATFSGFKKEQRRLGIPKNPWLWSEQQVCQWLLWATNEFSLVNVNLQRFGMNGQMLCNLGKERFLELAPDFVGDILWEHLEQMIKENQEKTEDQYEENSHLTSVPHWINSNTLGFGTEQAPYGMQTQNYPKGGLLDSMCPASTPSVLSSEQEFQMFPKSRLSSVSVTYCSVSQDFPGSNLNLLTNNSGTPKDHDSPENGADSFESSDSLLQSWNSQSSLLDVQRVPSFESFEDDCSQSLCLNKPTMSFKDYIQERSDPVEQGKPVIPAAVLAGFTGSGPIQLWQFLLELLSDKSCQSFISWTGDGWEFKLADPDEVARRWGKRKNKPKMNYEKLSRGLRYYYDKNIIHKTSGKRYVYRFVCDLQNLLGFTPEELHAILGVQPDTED
The note with it: protein: recombinant; tags: N-terminal GST; dsDNA, one strand shown. In short, it runs like this:
as §1

A further assay addresses T9, SPDEF (Homo sapiens, UniProt O95238 1-335).
T9 sequence: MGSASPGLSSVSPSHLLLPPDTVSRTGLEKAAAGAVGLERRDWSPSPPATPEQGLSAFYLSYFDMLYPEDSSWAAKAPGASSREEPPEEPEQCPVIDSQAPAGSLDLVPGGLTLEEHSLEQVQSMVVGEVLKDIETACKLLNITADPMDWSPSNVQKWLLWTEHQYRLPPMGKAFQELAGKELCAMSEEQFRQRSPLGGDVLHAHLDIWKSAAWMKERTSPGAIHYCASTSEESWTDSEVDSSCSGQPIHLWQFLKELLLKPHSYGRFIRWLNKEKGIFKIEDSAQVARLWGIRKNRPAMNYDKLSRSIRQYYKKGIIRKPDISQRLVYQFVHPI
The note with it: protein: recombinant; tags: N-terminal GST; dsDNA, one strand shown. The method in brief:
as §1

The target in a further assay is T10, ETV7 (Homo sapiens, UniProt Q9Y603 1-341).
T10 sequence: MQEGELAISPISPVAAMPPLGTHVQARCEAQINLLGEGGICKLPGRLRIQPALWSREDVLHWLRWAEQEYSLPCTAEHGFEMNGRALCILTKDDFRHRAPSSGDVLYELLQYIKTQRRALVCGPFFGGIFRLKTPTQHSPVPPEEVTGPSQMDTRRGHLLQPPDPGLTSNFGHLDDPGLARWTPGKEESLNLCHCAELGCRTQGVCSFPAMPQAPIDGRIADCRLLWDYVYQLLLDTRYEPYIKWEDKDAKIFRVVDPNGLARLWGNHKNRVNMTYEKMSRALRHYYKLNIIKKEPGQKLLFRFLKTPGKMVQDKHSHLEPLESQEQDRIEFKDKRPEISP
The note with it: protein: recombinant; tags: N-terminal GST; dsDNA, one strand shown. The method in brief:
as §1

Another assay deals with T11, ELF5 (Homo sapiens, UniProt Q9UKW6-2 1-255).
T11 sequence: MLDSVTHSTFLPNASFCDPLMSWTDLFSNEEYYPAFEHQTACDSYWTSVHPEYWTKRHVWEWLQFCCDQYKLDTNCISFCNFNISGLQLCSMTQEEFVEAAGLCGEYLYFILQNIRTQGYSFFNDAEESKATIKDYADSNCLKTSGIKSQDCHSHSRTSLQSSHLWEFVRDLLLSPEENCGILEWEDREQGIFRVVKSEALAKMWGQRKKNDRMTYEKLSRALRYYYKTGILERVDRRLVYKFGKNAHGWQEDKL
The note with it: protein: recombinant; tags: N-terminal GST; dsDNA, one strand shown. In short, it runs like this:
as §1

Another assay deals with T12, ETV3 (Homo sapiens, UniProt P41162-2 1-143).
T12 sequence: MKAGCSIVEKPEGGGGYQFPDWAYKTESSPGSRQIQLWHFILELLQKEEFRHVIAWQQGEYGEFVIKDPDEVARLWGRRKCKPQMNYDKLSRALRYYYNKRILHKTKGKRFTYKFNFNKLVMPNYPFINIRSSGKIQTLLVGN
The note with it: protein: recombinant; tags: N-terminal GST; dsDNA, one strand shown. In short, it runs like this: as §1

In another assay the target is ETV6 (Homo sapiens, UniProt P41212 1-452). The note with it: protein: recombinant; tags: N-terminal GST; dsDNA, one strand shown. The method in brief: as §1
ETV6, sequence (P41212 whole entry): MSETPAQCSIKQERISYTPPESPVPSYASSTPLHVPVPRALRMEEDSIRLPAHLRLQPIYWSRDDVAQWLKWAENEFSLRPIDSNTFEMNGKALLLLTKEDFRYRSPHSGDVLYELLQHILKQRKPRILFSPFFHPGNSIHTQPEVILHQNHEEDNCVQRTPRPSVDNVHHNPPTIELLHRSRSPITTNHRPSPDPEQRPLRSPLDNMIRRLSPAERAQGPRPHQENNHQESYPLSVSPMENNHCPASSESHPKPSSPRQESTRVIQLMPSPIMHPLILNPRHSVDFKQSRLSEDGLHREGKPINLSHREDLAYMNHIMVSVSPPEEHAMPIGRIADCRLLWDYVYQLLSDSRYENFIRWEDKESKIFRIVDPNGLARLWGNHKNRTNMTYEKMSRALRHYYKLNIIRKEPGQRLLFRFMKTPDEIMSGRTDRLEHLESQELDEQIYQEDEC

This passage reports binding signal results from paper PMC7862700, “An all-to-all approach to the identification of sequence-specific readers for epigenetic DNA modifications on cytosine”.

CRX, sequence (O43186 whole entry): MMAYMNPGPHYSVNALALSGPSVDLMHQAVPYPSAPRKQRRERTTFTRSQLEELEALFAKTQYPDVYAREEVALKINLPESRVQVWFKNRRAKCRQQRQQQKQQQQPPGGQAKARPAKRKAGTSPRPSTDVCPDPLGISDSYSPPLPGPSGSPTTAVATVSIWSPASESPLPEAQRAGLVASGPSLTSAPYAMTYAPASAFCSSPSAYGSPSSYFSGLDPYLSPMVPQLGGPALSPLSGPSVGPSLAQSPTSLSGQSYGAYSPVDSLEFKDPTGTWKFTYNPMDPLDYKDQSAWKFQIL
ETV5, sequence (P41161 whole entry): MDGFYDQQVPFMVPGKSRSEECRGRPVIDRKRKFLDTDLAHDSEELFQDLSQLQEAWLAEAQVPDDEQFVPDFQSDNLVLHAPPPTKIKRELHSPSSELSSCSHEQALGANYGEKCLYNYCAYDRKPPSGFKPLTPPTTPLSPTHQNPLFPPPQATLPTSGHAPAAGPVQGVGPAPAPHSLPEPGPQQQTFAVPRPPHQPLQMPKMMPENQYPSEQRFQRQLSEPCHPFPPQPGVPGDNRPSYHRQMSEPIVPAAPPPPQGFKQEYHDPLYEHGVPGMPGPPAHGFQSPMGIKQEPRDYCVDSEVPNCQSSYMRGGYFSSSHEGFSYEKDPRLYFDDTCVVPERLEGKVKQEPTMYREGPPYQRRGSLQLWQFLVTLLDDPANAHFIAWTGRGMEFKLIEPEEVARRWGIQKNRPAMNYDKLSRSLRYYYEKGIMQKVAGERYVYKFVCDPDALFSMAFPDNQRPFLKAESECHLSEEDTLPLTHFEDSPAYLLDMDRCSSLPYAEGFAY
ETV1, sequence (P50549 whole entry): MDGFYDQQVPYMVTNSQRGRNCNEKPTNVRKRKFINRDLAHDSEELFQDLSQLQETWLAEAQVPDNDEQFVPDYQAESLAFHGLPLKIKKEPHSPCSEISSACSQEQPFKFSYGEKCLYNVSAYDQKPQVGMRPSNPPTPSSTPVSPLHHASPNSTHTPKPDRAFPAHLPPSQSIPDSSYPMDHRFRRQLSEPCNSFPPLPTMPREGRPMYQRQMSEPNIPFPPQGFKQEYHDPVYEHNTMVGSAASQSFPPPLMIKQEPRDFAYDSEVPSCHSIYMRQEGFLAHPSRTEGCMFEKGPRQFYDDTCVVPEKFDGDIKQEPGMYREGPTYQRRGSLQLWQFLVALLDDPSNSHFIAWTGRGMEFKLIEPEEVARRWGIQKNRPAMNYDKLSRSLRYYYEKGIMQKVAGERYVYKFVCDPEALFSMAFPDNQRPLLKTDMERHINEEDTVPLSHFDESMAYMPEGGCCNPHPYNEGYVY

ATTTGA: the binding signal with FEV was 1.17 fold enrichment (6-mer frequency, TF over GST control); with ETV5, 1.16 fold enrichment (6-mer frequency, TF over GST control); in the assay with HSF1 it was 1.21 fold enrichment (6-mer frequency, TF over GST control); with SPIC it was 1.11 fold enrichment (6-mer frequency, TF over GST control); in the assay with ELF4 it was 1.21 fold enrichment (6-mer frequency, TF over GST control); with ELK4, 1.07 fold enrichment (6-mer frequency, TF over GST control). The binding signal was 1.16 fold enrichment (6-mer frequency, TF over GST control) with ETV2; 1.16 fold enrichment (6-mer frequency, TF over GST control) with ELF3; 1.41 fold enrichment (6-mer frequency, TF over GST control) with CRX; 1.2 fold enrichment (6-mer frequency, TF over GST control) in the assay with ETV1; 1.14 fold enrichment (6-mer frequency, TF over GST control) with ERF; 1.25 fold enrichment (6-mer frequency, TF over GST control) with ETV3L. For the same sequence, the binding signal with ETS2 was 1.2 fold enrichment (6-mer frequency, TF over GST control); with SPDEF, 1.19 fold enrichment (6-mer frequency, TF over GST control); with ETV7, 1.28 fold enrichment (6-mer frequency, TF over GST control); in the assay with ELF5, 1.12 fold enrichment (6-mer frequency, TF over GST control); in the assay with ETV3 it was 1.21 fold enrichment (6-mer frequency, TF over GST control); with ETV6, 1.16 fold enrichment (6-mer frequency, TF over GST control).
